# Test results: PubChem BioAssay (NCATS)
# Records with an inconclusive call do not appear. A call without a number means that no potency is given here. Values without a mark were called inactive. Activity calls are given as the source filed them. The call rests on the fitted dose curve.
# Target: Atrial natriuretic peptide receptor 1 (Homo sapiens) (UniProt P16066)
# Test: Natriuretic polypeptide receptor (hNpr1) antagonism - Pilot CMLD screen (AID 1347052);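 further: HEK293 cells with hNpr1 stimulated by hNppA peptide at 0.1 nM; cGMP level read as GloSensor luciferase luminescence after agonist stimulation; series mostly up to about 9.2 µM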
# Atrial natriuretic peptide receptor 1 (Homo sapiens), sequence (P16066 whole entry, looked up): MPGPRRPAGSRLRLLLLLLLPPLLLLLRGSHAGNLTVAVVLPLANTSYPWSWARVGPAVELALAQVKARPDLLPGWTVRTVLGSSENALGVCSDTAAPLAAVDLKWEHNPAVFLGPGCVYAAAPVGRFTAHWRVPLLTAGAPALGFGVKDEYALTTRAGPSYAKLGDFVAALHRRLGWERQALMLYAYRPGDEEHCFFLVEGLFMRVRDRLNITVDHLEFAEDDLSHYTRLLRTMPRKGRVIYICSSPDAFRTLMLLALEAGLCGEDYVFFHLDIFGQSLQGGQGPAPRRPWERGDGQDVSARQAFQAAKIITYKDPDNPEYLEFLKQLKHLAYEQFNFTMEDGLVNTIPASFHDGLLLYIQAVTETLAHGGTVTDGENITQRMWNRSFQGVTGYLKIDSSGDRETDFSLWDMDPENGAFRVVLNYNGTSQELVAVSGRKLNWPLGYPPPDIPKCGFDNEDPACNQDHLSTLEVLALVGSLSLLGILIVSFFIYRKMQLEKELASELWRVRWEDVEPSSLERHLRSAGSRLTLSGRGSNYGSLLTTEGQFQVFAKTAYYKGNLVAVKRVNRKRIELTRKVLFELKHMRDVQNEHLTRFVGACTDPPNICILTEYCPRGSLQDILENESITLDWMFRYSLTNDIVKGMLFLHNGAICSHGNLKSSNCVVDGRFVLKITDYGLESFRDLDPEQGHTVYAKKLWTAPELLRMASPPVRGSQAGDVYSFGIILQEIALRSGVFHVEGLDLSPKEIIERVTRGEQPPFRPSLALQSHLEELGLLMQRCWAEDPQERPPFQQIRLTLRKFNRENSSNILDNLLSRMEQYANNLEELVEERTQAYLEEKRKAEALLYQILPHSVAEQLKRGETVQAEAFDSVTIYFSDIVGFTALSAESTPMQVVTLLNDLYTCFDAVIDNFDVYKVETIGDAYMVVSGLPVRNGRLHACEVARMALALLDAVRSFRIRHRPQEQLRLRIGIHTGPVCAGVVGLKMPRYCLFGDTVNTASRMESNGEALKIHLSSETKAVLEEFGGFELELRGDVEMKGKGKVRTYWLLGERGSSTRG
row,Structure (SMILES),Potency
1,COc1ccc([C@@H](NC(=O)C(F)(F)F)C2CCCC=C2c2ccccc2)cc1OC (stereo partly drawn),inactive
2,C[C@@H]1CC2=CCCC2[C@]2(O1)C(=O)N(Cc1ccc(F)cc1)c1cccc(Br)c12 (stereo partly drawn),inactive
3,CCc1cc2c(nc1CC)CCN(CCC(C)=NOC[C@@H](C)[C@H](OCc1ccccc1)C(C)C)C2,inactive
